# Measured values reported in ChEMBL document CHEMBL3988442, “University of Dundee, Small-Polar-MMV Screening Library” (2021).
# In all, about 69,000 compounds went through this assay and about 1,000 (1.4%) showed an effect of 50% or more. Shown is part of a subset that was picked to be rich in strong results.
# Tested on: Leishmania donovani
# Assay: Leishmania intramacrophage assay
# Type: functional, organism-based
# Parameters: scale not given: in the data most compounds retested in dose-response had high values
smiles,measurement,setting,value
O=S(=O)(c1ccccc1Cl)N1CCc2nc(C3CCNCC3)ncc2C1,Percent Effect,"30 µM, 30.03 µM",50.23%
Cl.O=S(=O)(c1ccc(Cl)cc1)N1CCc2nc(C3CCNCC3)ncc2C1,Percent Effect,"30.3 µM, […]",-22.35%
Cc1ccc(S(=O)(=O)N2CCc3nc(C4CCNCC4)ncc3C2)cc1.Cl,Percent Effect,"30 µM, 30.03 µM",-1.201%
Cc1nc(C2CCCN2Cc2nc(C3CC3)no2)no1 (centres undefined),Percent Effect,30 µM,21.89%
CCCN(CCC)C(=O)c1cc(CN2CCC(O)CC2)on1,Percent Effect,"30.3 µM, […]",36.24%
CCn1ncc(Cn2cc(Cl)c(N)n2)c1C,Percent Effect,"30.3 µM, […]",-8.997%
COc1ccnc(CNc2nc(C)nc(C)c2C)c1,Percent Effect,"30.3 µM, […]",39.23%
Cc1nc(NCc2noc(C3CCCO3)n2)c2sccc2n1 (centres undefined),Percent Effect,"30.3 µM, […]",29.04%
COc1ccnc(CNc2nc(C)nc3ccsc23)c1,Percent Effect,"30.3 µM, […]",56.7%
CCc1csc(C2CCCN(C(=O)c3ccc4c(c3)OCO4)C2)n1 (centres undefined),Percent Effect,"30.3 µM, […]",-18.73%
Cc1ccc(S(=O)(=O)N2CC(C)Oc3ncccc32)c(F)c1 (centres undefined),Percent Effect,"30.3 µM, […]",21.87%
Cc1ccc(S(=O)(=O)N2CC(C)Oc3ncccc32)c(C)c1 (centres undefined),Percent Effect,"30.3 µM, […]",55.69%
CC1CN(S(=O)(=O)c2ccc(F)cc2F)c2cccnc2O1 (centres undefined),Percent Effect,"30.3 µM, […]",30.4%
CN(CC1(CO)CCC1)C(=O)c1cc(COc2ccccc2F)[nH]n1,Percent Effect,"30.3 µM, […]",-17.63%
COc1ccc2c(c1)CCCN(C(=O)NCC1CCCO1)C2 (centres undefined),Percent Effect,"30.3 µM, […]",6.687%
COc1ccc2c(c1)CCCN(CC(=O)NCC1CCCO1)C2 (centres undefined),Percent Effect,"30.3 µM, […]",55.19%
COc1ccc2c(c1)CN(CC(=O)NC1CCCC1)CC2,Percent Effect,"30.3 µM, […]",-7.68%
CC(=O)NC(C)C(=O)N(Cc1ccc(C)c(C)c1)C1CC1 (centres undefined),Percent Effect,"30.3 µM, […]",-3.591%
COc1ccccc1-c1ncc(CN2CCCC[C@H](N(C)C)C2)s1,Percent Effect,"30.3 µM, […]",36.23%
COc1ccccc1-c1ncc(CN2C[C@H](O)[C@@H](N3CCCC3)C2)s1,Percent Effect,"30.3 µM, […]",4.457%
COc1ccccc1-c1ncc(CN2C[C@@H](N(C)C)[C@H](C(C)C)C2)s1,Percent Effect,"30.3 µM, […]",52.36%
CNC(=O)CN1CC[C@H]2CN(C(=O)c3ccc(C)cc3)C[C@H]2C1.O=C(O)C(F)(F)F,Percent Effect,"30.3 µM, […]",2.501%
CCN1CCn2c(C)cnc2C12CCN(C(=O)N(C)C)CC2.O=C(O)C(F)(F)F.O=C(O)C(F)(F)F,Percent Effect,"30.3 µM, […]",6.426%
CC(C)c1cc(C(=O)N2CCOCC2CC(=O)c2ccco2)nn1C (centres undefined),Percent Effect,"30.3 µM, […]",-24.4%
Cc1nn(-c2ccccc2Cl)c(C)c1CCC(=O)O,Percent Effect,"30.3 µM, […]",-26.02%
NCC(c1ccccc1)N1CCc2sccc2C1 (centres undefined),Percent Effect,"30 µM, 30.03 µM",28.55%
CC(C)c1ccc(C(CN)N2CCc3sccc3C2)cc1 (centres undefined),Percent Effect,"30.3 µM, […]",82.67%
NCC(c1ccc(Cl)cc1)N1CCc2sccc2C1 (centres undefined),Percent Effect,"30.3 µM, […]",40.17%
O=C(NCCSC1CCCC1)c1ccc(F)cc1F,Percent Effect,"30.3 µM, […]",24.13%
COc1ccccc1N1CCN(C(=O)Cn2nc(C)c(Cl)c2C)CC1,Percent Effect,"30.3 µM, […]",31.83%
c1ccc2oc(CCCN3CCCC(Cn4cncn4)C3)nc2c1 (centres undefined),Percent Effect,30 µM,8.044%
Cc1cc(C(=O)N2C[C@H]3CC[C@@H]2CN(Cc2ccccn2)C3)nc(C)n1,Percent Effect,"30.3 µM, […]",16.91%
CC(=O)Nc1ccc(CNCC(O)c2ccc(Cl)cc2)cc1 (centres undefined),Percent Effect,"30.3 µM, […]",-0.7096%
CC(C)Nc1ncnc2c1CCN(c1cc(C(F)(F)F)ncn1)CC2,Percent Effect,"30.3 µM, […]",9.513%
CCN(C(=O)NCc1ccc(C)cc1OC)C(C)c1cccnc1 (centres undefined),Percent Effect,"30.3 µM, […]",51.84%
CCOc1ccccc1CNC(=O)N(CC)C(C)c1cccnc1 (centres undefined),Percent Effect,"30.3 µM, […]",14.76%
CCN(C(=O)NCc1ccccc1OC(F)F)C(C)c1cccnc1 (centres undefined),Percent Effect,"30.3 µM, […]",43.41%
Cc1ccc2c(n1)N(CC1CC1)CCN(Cc1cnn(C)c1)C2,Percent Effect,"30.3 µM, […]",26.83%
Cc1ccc2c(n1)N(Cc1cccnc1)CCN(Cc1cnn(C)c1)C2,Percent Effect,"30.3 µM, […]",76.22%
Cc1ccc2c(n1)N(Cc1cccnc1)CCN(C(=O)C1CC=CC1)C2,Percent Effect,"30.3 µM, […]",-19.75%
Cc1nn(C)c(Cl)c1C1CCCN1C(=O)c1nccnc1N (centres undefined),Percent Effect,"30 µM, 30.03 µM",1.892%
CC(NC(=O)NCCCn1cncn1)c1ccccc1Cl (centres undefined),Percent Effect,"30 µM, 30.03 µM",-19.77%
O=C(O)Cc1cnc(-c2c(Cl)cccc2Cl)s1,Percent Effect,"30.3 µM, […]",39.96%
CCc1ccc(CN2C[C@@H](c3nc(C)no3)C[C@H]3OCC[C@H]32)o1.O=C(O)C(F)(F)F,Percent Effect,"30.3 µM, […]",-6.961%
Cc1noc([C@H]2C[C@H]3OCC[C@H]3N(Cc3ccc4c(c3)OCO4)C2)n1.O=C(O)C(F)(F)F,Percent Effect,"30 µM, 30.03 µM",25.3%
Cc1noc([C@H]2C[C@H]3OCC[C@H]3N(Cc3ccc(F)cc3)C2)n1.O=C(O)C(F)(F)F,Percent Effect,"30.3 µM, […]",51.58%
Cc1cccnc1NC(=O)c1ccc(F)c(S(=O)(=O)NC2CC2)c1,Percent Effect,"30.3 µM, […]",2.163%
CC(=O)Nc1ncc(S(=O)(=O)Nc2cccc(C)c2)s1,Percent Effect,"30.3 µM, […]",11.84%
CC(=O)Nc1ncc(S(=O)(=O)Nc2cccc(F)c2)s1,Percent Effect,"30.3 µM, […]",-21.07%
CC(=O)Nc1ncc(S(=O)(=O)Nc2cccc(O)c2)s1,Percent Effect,"30.3 µM, […]",53.03%
Cc1cnc(N2CC[C@@H]3OC(COCC(=O)N(C)C)CC[C@@H]32)nc1.O=C(O)C(F)(F)F (some centres undefined),Percent Effect,"30.3 µM, […]",4.675%
Cc1cnc(N2CC[C@@H]3O[C@@H](COCC(=O)N(C)C)CC[C@@H]32)nc1.O=C(O)C(F)(F)F,Percent Effect,"30.3 µM, […]",58.41%
CN(C)C(=O)COC[C@@H]1CC[C@H]2[C@H](CCN2c2ncccn2)O1.O=C(O)C(F)(F)F,Percent Effect,"30.3 µM, […]",37.88%
Cc1ccc(O)c(CNC2CCc3nc(C(C)C)nn3C2)n1 (centres undefined),Percent Effect,"30 µM, 30.03 µM",0.7212%
COc1ccc(C)cc1NC(=O)Nc1cnc(N2CCN(C)CC2)nc1,Percent Effect,"30 µM, 30.03 µM",50.02%
CCOCCC(=O)N(C)CC1Cc2ccccc2CN1C (centres undefined),Percent Effect,"30.3 µM, […]",29.01%
Cc1cc(N2CCC(N(C)C(=O)c3ccccc3)CC2)nc(C)n1,Percent Effect,"30 µM, 30.03 µM",62.61%
COc1cccc(N2CCC(N3CCOC(C(F)(F)F)C3)CC2)c1 (centres undefined),Percent Effect,"30.3 µM, […]",13.73%
CC(C)NC(=O)N1CCC(c2nnc3n2CCNC3)CC1,Percent Effect,"30.3 µM, […]",-10%
Cc1nn(CCC#N)c(C)c1[C@@H]1C=C[C@@H](NCc2ccc(F)cc2)C1,Percent Effect,"30.3 µM, […]",101.5%
O=C1NCC(C(=O)N(Cc2cccc(Br)c2)C2CC2)N1 (centres undefined),Percent Effect,"30.3 µM, […]",-2.381%
CC(C)Cc1cc(CC2(NCc3ccccc3Cl)COC2)no1,Percent Effect,"30.3 µM, […]",8.785%
CC(C)CN1CCC2(CCN(Cc3nccs3)CC2)C1=O.O=C(O)C(F)(F)F,Percent Effect,"30.3 µM, […]",12.73%
CC(C#N)CNC(=O)Nc1ccc(Br)cc1 (centres undefined),Percent Effect,"30.3 µM, […]",6.996%
CCn1nccc1CN(C)C(=O)Cn1nc(C)c(C)c1C,Percent Effect,"30.3 µM, […]",6.99%
COc1cccc2c1OCC(CNc1cc(N)nc(SC)n1)C2 (centres undefined),Percent Effect,"30.3 µM, […]",21.08%
Cc1cc(CC(C)Nc2ncnc3cccc(F)c23)[nH]n1 (centres undefined),Percent Effect,"30.3 µM, […]",6.483%
Cc1ccc(-c2cc(CNc3ncnc4c3CCNCC4)no2)cc1,Percent Effect,"30.3 µM, […]",97.6%
Cc1ccccc1OCC1CCCN(C(=O)CN(C)C2CCNCC2)C1 (centres undefined),Percent Effect,"30.3 µM, […]",83.48%
COc1cc2nc(NCc3scnc3C)nc(N)c2cc1OC,Percent Effect,"30.3 µM, […]",62.63%
COc1ccccc1Nc1nc2c(C)nn(C)c2c(=O)n1C,Percent Effect,"30.3 µM, […]",-67.83%
O=C(c1ccc(=O)[nH]n1)N1CCNCC1c1ccccc1 (centres undefined),Percent Effect,"30.3 µM, […]",-5.209%
Fc1cccc(-c2cccc(N3CCC(NC4CCCOC4)CC3)c2)c1 (centres undefined),Percent Effect,"30.3 µM, […]",98.85%
Cc1cnc(C)c(N2CCCC(CO)(Cc3cccc(Cl)c3)C2)n1 (centres undefined),Percent Effect,"30.3 µM, […]",-33.57%
CCC(N)C(=O)N1CCC(OCc2ccc(Cl)c(Cl)c2)CC1.Cl (centres undefined),Percent Effect,"30.3 µM, […]",81.5%
COc1cccc(Nc2nc(C3CCCNC3)c3sc(C)c(C)n23)c1.Cl (centres undefined),Percent Effect,"30.3 µM, […]",20.11%
Cc1cc(N2CCC(N(C)C(=O)Nc3ccccc3)CC2)nc(C)n1,Percent Effect,"30 µM, 30.03 µM",11.78%
CC(C)CN(Cc1ccsc1)C(=O)CCCn1cncn1,Percent Effect,"30.3 µM, […]",40.23%
COc1ccc(N(c2ccccc2)c2ccc(C(=O)O)s2)cc1,Percent Effect,"30.3 µM, […]",6.692%
Cc1ncoc1C(=O)N1CCOC(CCCC(C)C)C1 (centres undefined),Percent Effect,"30.3 µM, […]",-28.53%
Cc1csc(CCCNC(=O)NC2CC(=O)N(C(C)(C)C)C2)n1 (centres undefined),Percent Effect,"30.3 µM, […]",22.59%
CNS(=O)(=O)c1ccc(CNC(=O)N(C)CC(O)COC)cc1 (centres undefined),Percent Effect,"30.3 µM, […]",11.97%
Cc1cc(N2CCN(C(=O)[C@@H]3C[C@@H]4C=C[C@H]3C4)CC2)nc2ccccc12,Percent Effect,"30.3 µM, […]",19.09%
Cc1ncn(CCNC(=O)Nc2ccc(F)c(Cl)c2)c(=O)c1C,Percent Effect,"30.3 µM, […]",0.8424%
CC(Cc1cncs1)Nc1ncnc2cccc(F)c12 (centres undefined),Percent Effect,"30.3 µM, […]",50.92%
Cc1cc(Nc2ncccn2)nc(C2CCCN(CCO)C2)n1 (centres undefined),Percent Effect,"30.3 µM, […]",24.35%
O=C(Nc1cc(C(F)(F)F)c[nH]c1=O)C1CCCO1 (centres undefined),Percent Effect,"30.3 µM, […]",65.61%
Cc1nnc(CCNC2CCN(c3ncnc4c(C)csc34)CC2)s1,Percent Effect,"30 µM, 30.03 µM",49.19%
Cc1cc(C(=O)NC2CC(=O)N(C(C)C)C2=O)c(C)n1C(C)C (centres undefined),Percent Effect,"30.3 µM, […]",19.34%
CC1CCN(C(=O)C(C)N2CCc3[nH]nc(C(F)(F)F)c3C2)CC1 (centres undefined),Percent Effect,"30.3 µM, […]",13.32%
Cc1ccc(C(=O)NCCS(=O)(=O)N2CCSCC2)o1,Percent Effect,"30.3 µM, […]",-11.12%
Cc1nn(C)c(C)c1S(=O)(=O)N(CC(N)=O)CC(C)C,Percent Effect,"30.3 µM, […]",-2.964%
OC(CNc1nc(C2CCCC2)nc2c1CCNCC2)C(F)(F)F (centres undefined),Percent Effect,"30.3 µM, […]",100.7%
Cc1nn(C)c(C)c1-c1cnc(C2CCCN(S(C)(=O)=O)C2)cn1 (centres undefined),Percent Effect,"30.3 µM, […]",19.29%
CCNC(=O)[C@@H]1C[C@H](N)CN1Cc1ccc(-c2cc[nH]n2)o1,Percent Effect,"30.3 µM, […]",11.56%
Nc1cc(N2CCCC(COc3ccc(F)cc3)C2)ncn1 (centres undefined),Percent Effect,"30.3 µM, […]",1.04%
CCOCC1CN(C(=O)Cc2ccsc2)Cc2ccnn2C1.O=C(O)C(F)(F)F (centres undefined),Percent Effect,"30.3 µM, […]",51.92%
O=C(O)C(F)(F)F.O=C(c1cocn1)N1C[C@H]2CCC[C@@]2(COc2ccccn2)C1,Percent Effect,"30.3 µM, […]",20.04%
CCS(=O)(=O)N1CCOC2(CCCN(c3ccc(C)nn3)C2)C1.O=C(O)C(F)(F)F (centres undefined),Percent Effect,"30 µM, 30.03 µM",11.03%
O=C(C1CCCO1)N1CCC2(CC1)COCCN(Cc1ccncc1)C2.O=C(O)C(F)(F)F.O=C(O)C(F)(F)F (centres undefined),Percent Effect,"30.3 µM, […]",14.9%
COCCN1CC[C@@H]2OC[C@H](C(=O)N(C)Cc3ccccn3)C[C@@H]2C1,Percent Effect,"30.3 µM, […]",34.37%
Cc1noc(CN(C)C(=O)c2n[nH]c(N)c2-c2ccccc2)n1,Percent Effect,"30.3 µM, […]",-0.6486%
CSCCC(=O)NCc1cc2n(n1)CCCN(C1CCCCC1)C2,Percent Effect,"30.3 µM, […]",-17.68%
CNS(=O)(=O)c1cccc(CNc2ccc(C(F)(F)F)nn2)c1,Percent Effect,"30 µM, 30.03 µM",12.97%
